“And” between values parts separate entries of the source, which are not always exact repeats. Equal entries are not always repeated. Inconclusive results are not listed. A structure can be active in one record and inactive in another. The source made the active and inactive calls. How the source made its calls: active means hit-call score of the fitted dose curve at least 0.9, where 1 is the maximum; inconclusive means response in the unintended direction; inactive means score below 0.9.

In the first assay the test system is turtle Estrogen Receptor (ESR1), gene 101933533. In words: ATG_trERa_XSP1: Attagene TRANS-FACTORIAL Multi-Species (XSP1) HepG2 Assay for turtle Estrogen Receptor (ESR1) (AID 2283781). The method, boiled down:
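Transfect HepG2 with reporter units → dose chemical 24 h (medium has 3 nM 6-alpha-fluorotestosterone) → isolate RNA, RT-PCR → FAM primer extension, HpaI digest → capillary electrophoresis; gain of signal vs DMSO.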
In the case of `Cc1oc(-c2ccccc2)nc1CCOc1ccc(C[C@H](Nc2ccccc2C(=O)c2ccccc2)C(=O)O)cc1`, the compound was called inactive.

The term AC50 denotes the concentration giving half of the maximal activity seen. Turning to `CC[C@H](c1ccc(O)cc1)[C@@H](CC)c1ccc(O)cc1`, the AC50 was 2.26e-05 µM (active).

In the case of `CCC(C)(C)C1CCC(O)CC1` (configuration not stated), the AC50 is 10 µM (active).

System in the next assay: not listed separately
In words: ACEA_ER_AUC_viability: ACEA Biosciences xCELLigence Real-Time Cell Analysis on Estrogen Receptor Agonism for Viability (AID 2283782).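 Further: hit means loss of impedance signal meaning reduced cell growth or viability.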 The method, boiled down:
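Read-out: real-time electrical impedance (RT-CES) area under curve, loss of signal taken as reduced viability, normalized to DMSO baseline. T-47D cells, charcoal-stripped serum medium, compounds up to 100 uM final, continuous exposure, 80 h.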
For the compound `c1ccc2c(c1)Cc1ccccc1-2`, the compound was called inactive. Still for that read-out and setting: the same measure for `OCCC(F)(F)C(F)(F)C(F)(F)C(F)(F)C(F)(F)C(F)(F)F`: “inactive”. Same read-out and setting: the same measure for `Cc1cc(C)c(O)c(C)c1`: “inactive”; for `CC(C)(C)c1cccc(C(C)(C)C)c1O`: “inactive”. `FC(F)(I)C(F)(F)C(F)(F)C(F)(F)C(F)(F)C(F)(F)I`: the AC50 was 45 µM (active).

For the compound `CC(C)(C)CC(C)(C)c1ccc(O)c(-n2nc3ccccc3n2)c1`, the AC50 is 21.6 µM (active). The same measure, in the same setting: the result for `CCCCCCCCCCCCCC[N+](C)(C)C` reads 15.9 µM (active) and 6.59 µM (active). On the same count and under the same terms, the result for `CC#C[C@]1(O)CC[C@H]2[C@@H]3CCC4=CC(=O)CCC4=C3[C@@H](c3ccc(N(C)C)cc3)C[C@@]21C` reads 90.5 µM (active) and 83.7 µM (active) and 82.6 µM (active). As for `NCC(F)(F)C(F)(F)C(F)(F)C(F)(F)C(F)(F)C(F)(F)C(F)(F)F`, the result was inactive.

Regarding `OC1CCC(C2CCCCC2)CC1` (configuration not stated), the concentration at half-maximal activity (AC50) was 83 µM (active) and 84.8 µM (active) and 86.7 µM (active). In the case of `CC(=O)NC1(c2cccc(F)c2)CCN(CC[C@@]2(c3ccc(Cl)c(Cl)c3)CN(c3ccccc3)C(=O)CO2)CC1`, the AC50 was 11.8 µM (active).

For the compound `ClC1=C(Cl)C(Cl)(Cl)C(Cl)=C1Cl`, the AC50 was 71.2 µM (active). For `O=C1OC2(c3ccccc31)c1cc(Br)c(O)c(Br)c1Oc1c2cc(Br)c(O)c1Br`, the result was inactive. As for `Cc1oc(-c2ccccc2)nc1CCOc1ccc(C[C@H](Nc2ccccc2C(=O)c2ccccc2)C(=O)O)cc1`, the half-maximal activity concentration (AC50) was 78.5 µM (active).

Turning to `CC[C@H](c1ccc(O)cc1)[C@@H](CC)c1ccc(O)cc1`, the concentration at half-maximal activity (AC50) is 83.3 µM (active) and the call was inactive.

Turning to `O=C(O)Cc1cc(I)c(Oc2cc(I)c(O)c(I)c2)c(I)c1`, the call was inactive. Regarding `C=C(C)C(=O)OCCC(F)(F)C(F)(F)C(F)(F)C(F)(F)C(F)(F)C(F)(F)F`, the outcome was inactive. Same read-out and setting: the result for `CCCCCCC(=O)O` reads “inactive”. `O=[N+]([O-])c1ccc(O)cc1`: the compound was classed as inactive. Consider `CCC(C)(C)C1CCC(O)CC1` (configuration not stated), for which the compound was classed as inactive. For the compound `CC(C)(C)c1ccc(O)c(C(C)(C)C)c1`, the AC50 is 17.3 µM (active). As for `CCCOc1sc(C(=O)N2CCC(c3cc(CN)ccc3F)CC2)c(C)c1Br`, the concentration at half-maximal activity (AC50) is 5.11 µM (active).

In the case of `CC(O)CO` (configuration not stated), the result was inactive.
